# Results as given in PubChem BioAssay.
# For part of these data: Entries with a potency or affinity are not part of this list. Active and inactive are the calls of the source.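 The calls were made as follows, unless noted: active = calcium signal cut by more than 3 SD below the full-agonist control yet still positive, in both repeats and the earlier primary screen; inactive = the rest.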
# How the values were obtained:
# [1] = test system: TRPC4 beta (transient receptor potential cation channel C4), mouse; assay: TRPC4 cation channel opening, retest – cell-based, Fluo4 calcium, HEK293 TRPC4beta/mu-opioid, duplicates, 10 µM, confirmation (AID 2426;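 active = fluorescence ratio normalized to control raised more than 50% in primary screen plus both repeat runs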); settings: Fluo4 calcium fluorescence, at 10 µM; hits give high values
# [2] = test system: transient receptor potential cation channel C4 beta (TRPC4), mouse; assay: TRPC4 cation channel opening, second retest – cell-based, second round, Fluo4, HEK293 TRPC4beta/mu-opioid, 1 µM, confirmation (AID 2461;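 active = primary screen active and over 50% activation in each of two duplicate runs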); settings: Fluo4 calcium fluorescence, at 1 µM; hits give high values
# [3] = test system: TRPC4 (transient receptor potential cation channel C4 beta), mouse; assay: potentiation of DAMGO EC20 TRPC4 response – cell-based, second round, Fluo-4, HEK293 TRPC4beta/mu-opioid, 1 µM, confirmation (AID 2554;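 active = primary screen hit whose fluorescence ratio, in both repeats, exceeds the weak agonist control mean by 3 SD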); settings: DAMGO EC20, Fluo-4 calcium flux, at 1 µM; hits give high values
# [4] = test system: TRPC4 beta (transient receptor potential cation channel C4), mouse; assay: potentiation of DAMGO EC20 TRPC4 response – cell-based, Fluo-4, HEK293 TRPC4beta/mu-opioid, confirmation (AID 2555;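 active = primary screen hit whose calcium fluorescence ratio, in both repeats, exceeds the weak agonist control mean by 3 SD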); settings: DAMGO EC20, Fluo-4 calcium flux, at 10 µM; hits give high values
# [5] = target: Short transient receptor potential channel 4 (Mus musculus) (UniProt Q9QUQ5); assay: blockers of DAMGO-evoked TRPC4 calcium flux – cell-based, Fluo4, HEK293 TRPC4beta/mu-opioid, confirmation (AID 2636); settings: at 10 µM; hits give high values
# [6] = target: Short transient receptor potential channel 4 (Mus musculus) (UniProt Q9QUQ5); assay: blockers of DAMGO-evoked TRPC4 calcium flux – cell-based, second round, Fluo4, HEK293 TRPC4beta/mu-opioid, 1 µM, confirmation (AID 2637;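 active = calcium signal ratio cut to more than 3 SD under the fully stimulated control mean yet still positive, in both repeats and the primary screen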;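 as to inhibition: percent of integrated ratio relative to wells lacking test compound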); settings: at 1 µM; hits give high values
# [7] = target: Short transient receptor potential channel 4 (Mus musculus) (UniProt Q9QUQ5); assay: calcium entry via TRPC4 opening agents – cell-based, HEK293 TRPC4/mu-opioid, Fluo-4 calcium, dose response (AID 434937;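 active = primary screen activator hit with a dose response curve and TRPC4 channel activation at any tested dose; inactive = no activation, no dose response, or not a primary hit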)
# [8] = target: Short transient receptor potential channel 4 (Mus musculus) (UniProt Q9QUQ5); assay: potentiation of DAMGO-evoked TRPC4 calcium signal – cell-based, HEK293 TRPC4/mu-opioid, Fluo-4 calcium, EC20 DAMGO, dose response (AID 434941;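 active = earlier screen potentiator hit that boosts the TRPC4 ion channel at some dose, with a dose response; inactive = no potentiation, no dose response, or not a prior hit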;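 also: calcium entry triggered by an EC20 dose of DAMGO at the co-expressed mu-opioid receptor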)
# [9] = target: Short transient receptor potential channel 6 (Mus musculus) (UniProt Q61143); assay: TRPC6 blockade by TRPC4 inhibitor hits – cell-based, HEK293, membrane potential dye, duplicate, selectivity assay for TRPC4 inhibitor project, confirmation (AID 434948;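 active = active in primary screen and both duplicates, each dropping signal beyond three positive-control SD with fluorescence still positive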); settings: HEK293 TRPC6, membrane potential dye fluorescence, at 10 µM, stimulated with maximal-effect acetylcholine; hits give high values
# [10] = target: Short transient receptor potential channel 6 (Mus musculus) (UniProt Q61143); assay: TRPC6 opening by TRPC4 activator hits – cell-based, HEK293, membrane potential dye, duplicate, selectivity assay for TRPC4 activator project, confirmation (AID 434950;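 active = membrane potential signal rise above negative control mean plus 3 SD in both duplicates, also active in the earlier TRPC4 screen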;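 as to activation: 0% = buffer only wells and 100% = acetylcholine maximal-effect wells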); settings: HEK293 TRPC6, membrane potential fluorescence, at 10 µM; activation: hits give high values; outcome: activation
# [11] = target: Short transient receptor potential channel 6 (Mus musculus) (UniProt Q61143); assay: positive modulators of mouse TRPC6 channel – HEK293 cells, membrane potential dye, duplicate, selectivity assay for TRPC4 potentiator project, confirmation (AID 434952;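 active = compound raising the membrane signal above positive-control mean plus 3 SD in both repeats, and a primary screen hit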); settings: HEK293 TRPC6, membrane potential dye fluorescence, at 10 µM, maximal acetylcholine added after compound; hits give high values
# [12] = target: Short transient receptor potential channel 4 (Mus musculus) (UniProt Q9QUQ5); assay: calcium flux activators in TRPC4/5HT1a cells, counter-screen for TRPC4 activator project, cell-based, second counter screen, HEK293 TRPC4/5HT1a, Fluo-4 (AID 434977;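 active = calcium signal rise above buffer-control mean plus 5 SD in both duplicates, and also a hit in the primary screen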); settings: Fluo-4 calcium flux, at 10 µM; hits give high values
# [13] = serotonin-gated TRPC4 signal block – cell-based, second counter screen, HEK293 TRPC4/5HT1a, Fluo-4, counter-screen for TRPC4 inhibitor project, confirmation (AID 434978;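 active = primary screen active whose calcium signal fell more than 3 SD beyond the full-serotonin control mean in both duplicate plates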;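 as to outcome: serotonin given first at submaximal then at maximal dose after compound preincubation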); settings: Fluo-4 calcium flux, at 10 µM, serotonin added to trigger calcium flux; hits give high values
# [14] = test system: TRPC4 (mouse), co-expressed with 5HT1a in HEK293; assay: enhancement of serotonin-evoked TRPC4 response – cell-based, second counter screen, HEK293 TRPC4/5HT1a, Fluo-4, counter-screen for TRPC4 potentiator project, confirmation (AID 434979;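 active = signal rise over 3 SD above mean of control wells given weak agonist, in both repeats and first screen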); settings: Fluo-4 calcium flux, at 10 µM, serotonin added at its EC20 dose; hits give high values
# [15] = nonspecific calcium rise without TRPC4 – cell-based, HEK293 mu-opioid receptor line, counter-screen for TRPC4 activator project, confirmation (AID 449723;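 active = hit in primary screen, with calcium signal over 5 SD above buffer well mean in both duplicates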;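 also: counter screen cells carry the mu-opioid receptor alone and lack TRPC4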); settings: HEK293 mu-opioid cells, Fluo-4 calcium fluorescence, at 10 µM; hits give high values
# [16] = nonspecific potentiation of DAMGO calcium response – cell-based, HEK293 mu-opioid receptor line, counter-screen for TRPC4 allosteric potentiator project, confirmation (AID 449724;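 active = calcium signal rise more than 3 SD above the low-dose agonist control mean, in both duplicate plates and the primary screen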); settings: HEK293 mu-opioid receptor cells, Fluo-4 calcium flux, at 10 µM, compound added before EC20 DAMGO stimulus; hits give high values
# Chain of Short transient receptor potential channel 6 (Mus musculus) (Q61143 whole entry, looked up): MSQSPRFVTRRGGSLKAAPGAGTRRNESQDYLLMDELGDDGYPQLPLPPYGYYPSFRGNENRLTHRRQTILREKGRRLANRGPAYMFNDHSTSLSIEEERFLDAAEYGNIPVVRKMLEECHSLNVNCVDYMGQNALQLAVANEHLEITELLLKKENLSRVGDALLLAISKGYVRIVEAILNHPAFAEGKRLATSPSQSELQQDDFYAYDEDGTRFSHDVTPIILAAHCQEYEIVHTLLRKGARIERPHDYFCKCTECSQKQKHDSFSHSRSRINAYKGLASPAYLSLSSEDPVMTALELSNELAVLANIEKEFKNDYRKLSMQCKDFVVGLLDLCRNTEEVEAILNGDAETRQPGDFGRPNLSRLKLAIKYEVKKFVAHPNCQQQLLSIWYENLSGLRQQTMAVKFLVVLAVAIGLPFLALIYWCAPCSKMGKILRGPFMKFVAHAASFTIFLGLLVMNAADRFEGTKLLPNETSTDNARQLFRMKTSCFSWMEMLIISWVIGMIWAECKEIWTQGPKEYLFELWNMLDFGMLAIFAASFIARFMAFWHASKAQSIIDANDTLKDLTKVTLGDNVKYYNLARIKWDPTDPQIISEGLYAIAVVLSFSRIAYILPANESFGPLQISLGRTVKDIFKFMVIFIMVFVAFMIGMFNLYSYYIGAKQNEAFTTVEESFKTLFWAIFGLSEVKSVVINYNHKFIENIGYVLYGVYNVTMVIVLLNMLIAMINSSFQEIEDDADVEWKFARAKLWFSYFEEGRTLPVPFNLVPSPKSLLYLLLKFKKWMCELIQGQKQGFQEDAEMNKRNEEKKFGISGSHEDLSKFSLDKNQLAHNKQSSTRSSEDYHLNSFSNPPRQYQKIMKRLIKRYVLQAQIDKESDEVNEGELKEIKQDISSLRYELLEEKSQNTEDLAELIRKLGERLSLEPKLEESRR
# Chain of Short transient receptor potential channel 4 (Mus musculus) (Q9QUQ5 whole entry, looked up): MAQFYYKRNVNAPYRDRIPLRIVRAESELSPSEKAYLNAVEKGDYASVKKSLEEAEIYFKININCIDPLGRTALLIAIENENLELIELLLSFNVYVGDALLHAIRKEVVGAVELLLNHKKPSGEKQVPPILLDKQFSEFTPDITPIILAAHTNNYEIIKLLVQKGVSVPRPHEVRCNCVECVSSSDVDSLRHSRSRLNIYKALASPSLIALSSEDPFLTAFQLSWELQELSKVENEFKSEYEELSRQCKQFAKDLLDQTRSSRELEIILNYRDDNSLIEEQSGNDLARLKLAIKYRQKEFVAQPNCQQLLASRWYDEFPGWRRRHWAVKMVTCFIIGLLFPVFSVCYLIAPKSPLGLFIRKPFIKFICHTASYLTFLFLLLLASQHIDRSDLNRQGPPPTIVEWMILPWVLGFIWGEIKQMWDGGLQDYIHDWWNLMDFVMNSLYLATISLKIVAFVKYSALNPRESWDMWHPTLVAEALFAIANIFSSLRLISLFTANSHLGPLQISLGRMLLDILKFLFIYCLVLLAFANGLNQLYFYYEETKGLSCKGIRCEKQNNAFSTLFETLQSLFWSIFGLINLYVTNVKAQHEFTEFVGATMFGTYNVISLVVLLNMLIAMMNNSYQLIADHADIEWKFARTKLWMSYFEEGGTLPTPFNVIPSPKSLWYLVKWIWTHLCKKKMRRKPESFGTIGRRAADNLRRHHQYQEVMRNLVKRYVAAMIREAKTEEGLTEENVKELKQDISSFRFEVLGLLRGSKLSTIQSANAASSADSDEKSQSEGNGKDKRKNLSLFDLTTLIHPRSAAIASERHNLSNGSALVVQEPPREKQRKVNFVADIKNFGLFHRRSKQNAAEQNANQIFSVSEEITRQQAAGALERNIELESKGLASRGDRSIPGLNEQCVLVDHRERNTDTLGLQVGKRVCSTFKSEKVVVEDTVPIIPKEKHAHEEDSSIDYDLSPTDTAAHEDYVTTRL
compound,measurement,setting,value
Fc1ccccc1CNCCC(Cc1ccccc1)c1ccc2c(c1)OCO2 (stereo not given),outcome,[1],inactive
same,outcome,[2],inactive
same,outcome,[3],inactive
same,outcome,[4],inactive
same,outcome,[5],inactive
same,outcome,[6],inactive
same,outcome,[7],inactive
same,outcome,[8],inactive
same,outcome,[9],inactive
same,activation,[10],48% (active)
same,outcome,[11],inactive
same,outcome,[12],inactive
same,outcome,[13],inactive
same,outcome,[14],inactive
same,outcome,[15],inactive
same,outcome,[16],inactive
Cn1c(-c2ccccc2)cnc1NCc1ccccc1,outcome,[1],inactive
same,outcome,[2],inactive
same,outcome,[3],inactive
same,outcome,[4],inactive
same,inhibition,[5],86% (active)
same,inhibition,[6],44% (active)
same,outcome,[7],inactive
same,outcome,[8],inactive
same,outcome,[9],inactive
same,outcome,[10],inactive
same,outcome,[11],inactive
same,outcome,[12],inactive
same,inhibition,[13],38.6% (active)
same,outcome,[14],inactive
same,outcome,[15],inactive
same,outcome,[16],inactive
CCCNC(=O)c1nnsc1S(=O)c1ccc(Cl)cc1 (stereo not given),outcome,[1],inactive
same,outcome,[2],inactive
same,outcome,[3],inactive
same,outcome,[4],inactive
same,inhibition,[5],88% (active)
same,inhibition,[6],42% (active)
same,outcome,[7],inactive
same,outcome,[8],inactive
same,outcome,[9],inactive
same,outcome,[10],inactive
same,outcome,[11],inactive
same,outcome,[12],inactive
same,inhibition,[13],20.3% (active)
same,outcome,[14],inactive
same,outcome,[15],inactive
same,outcome,[16],inactive
CC(/C=C1\SC(=S)N(C(C(=O)O)C(C)C)C1=O)=C\c1ccccc1 (stereo not given),outcome,[1],inactive
same,outcome,[2],inactive
same,outcome,[3],inactive
same,outcome,[4],inactive
same,inhibition,[5],99% (active)
same,outcome,[6],inactive
same,outcome,[7],inactive
same,outcome,[8],inactive
same,outcome,[9],inactive
same,outcome,[10],inactive
same,outcome,[11],inactive
same,outcome,[12],inactive
same,inhibition,[13],16% (active)
same,outcome,[14],inactive
same,outcome,[15],inactive
same,outcome,[16],inactive
O=[N+]([O-])c1cccc(N(CC(O)CN2CCCC2)S(=O)(=O)c2ccccc2)c1 (stereo not given),outcome,[1],inactive
same,outcome,[2],inactive
same,outcome,[3],inactive
same,outcome,[4],inactive
same,inhibition,[5],101% (active)
same,outcome,[6],inactive
same,outcome,[7],inactive
same,outcome,[8],inactive
same,outcome,[9],inactive
same,outcome,[10],inactive
same,outcome,[11],inactive
same,outcome,[12],inactive
same,outcome,[13],inactive
same,outcome,[14],inactive
same,outcome,[15],inactive
same,outcome,[16],inactive
Clc1ccc2c(c1)-c1nnc(Br)n1-c1ccccc1S2,outcome,[1],inactive
same,outcome,[2],inactive
same,outcome,[3],inactive
same,outcome,[4],inactive
same,inhibition,[5],83% (active)
same,outcome,[6],inactive
same,outcome,[7],inactive
same,outcome,[8],inactive
same,outcome,[9],inactive
same,outcome,[10],inactive
same,outcome,[11],inactive
same,outcome,[12],inactive
same,outcome,[13],inactive
same,outcome,[14],inactive
same,outcome,[15],inactive
same,outcome,[16],inactive
c1ccc(-c2ccccc2OCCOCCN2CCCCC2)cc1,outcome,[1],inactive
same,outcome,[2],inactive
same,outcome,[3],inactive
same,outcome,[4],inactive
same,inhibition,[5],94% (active)
same,inhibition,[6],44% (active)
same,outcome,[7],inactive
same,outcome,[8],inactive
same,outcome,[9],inactive
same,outcome,[10],inactive
same,outcome,[11],inactive
same,outcome,[12],inactive
same,inhibition,[13],33.7% (active)
same,outcome,[14],inactive
same,outcome,[15],inactive
same,outcome,[16],inactive
COc1ccc(C2CC(c3ccccc3)Nc3nc(NC(=O)c4cccs4)nn32)cc1 (stereo not given),outcome,[1],inactive
same,outcome,[2],inactive
same,outcome,[3],inactive
same,outcome,[4],inactive
same,inhibition,[5],95% (active)
same,outcome,[6],inactive
same,outcome,[7],inactive
same,outcome,[8],inactive
same,outcome,[9],inactive
same,outcome,[10],inactive
same,outcome,[11],inactive
same,outcome,[12],inactive
same,outcome,[13],inactive
same,outcome,[14],inactive
same,outcome,[15],inactive
same,outcome,[16],inactive
Cc1ccccc1CN1CCCC(C(=O)Nc2ccccc2Oc2cccnc2)C1 (stereo not given),outcome,[1],inactive
same,outcome,[2],inactive
same,outcome,[3],inactive
same,outcome,[4],inactive
same,inhibition,[5],88% (active)
same,inhibition,[6],51% (active)
same,outcome,[7],inactive
same,outcome,[8],inactive
same,outcome,[9],inactive
same,outcome,[10],inactive
same,outcome,[11],inactive
same,outcome,[12],inactive
same,inhibition,[13],39.9% (active)
same,outcome,[14],inactive
same,outcome,[15],inactive
same,outcome,[16],inactive
CCn1cc(CN2CCCC(CO)(Cc3cccc(Cl)c3)C2)cn1 (stereo not given),outcome,[1],inactive
same,outcome,[2],inactive
same,outcome,[3],inactive
same,outcome,[4],inactive
same,inhibition,[5],94% (active)
same,outcome,[6],inactive
same,outcome,[7],inactive
same,outcome,[8],inactive
same,outcome,[9],inactive
same,outcome,[10],inactive
same,outcome,[11],inactive
same,outcome,[12],inactive
same,inhibition,[13],38.8% (active)
same,outcome,[14],inactive
same,outcome,[15],inactive
same,outcome,[16],inactive
Cc1cc(C)c(S(=O)(=O)c2ccccc2C)c(OCC(C)(C)C)n1,outcome,[1],inactive
same,outcome,[2],inactive
same,outcome,[3],inactive
same,outcome,[4],inactive
same,inhibition,[5],91% (active)
same,inhibition,[6],43% (active)
same,outcome,[7],inactive
same,outcome,[8],inactive
same,outcome,[9],inactive
same,outcome,[10],inactive
same,outcome,[11],inactive
same,outcome,[12],inactive
same,inhibition,[13],15.5% (active)
same,outcome,[14],inactive
same,outcome,[15],inactive
same,outcome,[16],inactive
Cc1cc(-c2sccc2C)nc(-n2cccc2)n1,outcome,[1],inactive
same,outcome,[2],inactive
same,outcome,[3],inactive
same,outcome,[4],inactive
same,inhibition,[5],91% (active)
same,outcome,[6],inactive
same,outcome,[7],inactive
same,outcome,[8],inactive
same,outcome,[9],inactive
same,outcome,[10],inactive
same,outcome,[11],inactive
same,outcome,[12],inactive
same,outcome,[13],inactive
same,outcome,[14],inactive
same,outcome,[15],inactive
same,outcome,[16],inactive
COc1ccc(Br)cc1CNC(C)c1ccccc1 (stereo not given),outcome,[1],inactive
same,outcome,[2],inactive
same,outcome,[3],inactive
same,outcome,[4],inactive
same,inhibition,[5],55% (active)
same,outcome,[6],inactive
same,outcome,[7],inactive
same,outcome,[8],inactive
same,inhibition,[9],49.5% (active)
same,outcome,[10],inactive
same,outcome,[11],inactive
same,outcome,[12],inactive
same,inhibition,[13],23.6% (active)
same,outcome,[14],inactive
same,outcome,[15],inactive
same,outcome,[16],inactive
C=CCNc1nc(N2CCCC2)nc2ccccc12,outcome,[1],inactive
same,outcome,[2],inactive
same,outcome,[3],inactive
same,outcome,[4],inactive
same,inhibition,[5],98% (active)
same,inhibition,[6],74% (active)
same,outcome,[7],inactive
same,outcome,[8],inactive
same,inhibition,[9],37.5% (active)
same,outcome,[10],inactive
same,outcome,[11],inactive
same,outcome,[12],inactive
same,inhibition,[13],19.9% (active)
same,outcome,[14],inactive
same,outcome,[15],inactive
same,outcome,[16],inactive
Cn1c(NCc2ccccc2O)nc2ccccc21,outcome,[1],inactive
same,outcome,[2],inactive
same,outcome,[3],inactive
same,outcome,[4],inactive
same,inhibition,[5],62% (active)
same,outcome,[6],inactive
same,outcome,[7],inactive
same,outcome,[8],inactive
same,outcome,[9],inactive
same,outcome,[10],inactive
same,outcome,[11],inactive
same,outcome,[12],inactive
same,outcome,[13],inactive
same,outcome,[14],inactive
same,outcome,[15],inactive
same,outcome,[16],inactive
